# Laboratory results reported in PubChem BioAssay.
# Results filed as inconclusive are left out. For some assays here: Potency and affinity values are given separately. Calls of active or inactive are those of the source. Unless noted, the limit is not given here; nearly all actives have AC50 up to about 26 µM.
# Key:
# [1] = compounds altering viability of human ES cells (AID 493140; call rule not given here;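 also: cells exposed to compounds for four days before counting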); settings: human embryonic stem cell survival screen; stronger effect = higher value
# [2] = viability loss in pontine glioma line – cell-based, SU-DIPG-XIII, MIPE4.0, CellTiter-Glo, qHTS, dose response (AID 1347061; cut-off not given, nearly all actives have AC50 up to about 37 µM;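 also: cells exposed to compound for 48 hours before readout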); settings: CellTiter-Glo ATP luminescence
# [3] = viability loss in pontine glioma line – cell-based, SU-DIPG-IV, MIPE4.0, CellTiter-Glo, qHTS, dose response (AID 1347063; cut-off not given, nearly all actives have AC50 up to about 30 µM;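 also: compound exposure lasted 48 hours before the viability readout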); settings: CellTiter-Glo ATP luminescence
# [4] = growth inhibition of DIPG cells – cell-based, MIPE5.0 library, qHTS (AID 1347068; cut-off not given, nearly all actives have IC50 up to about 30 µM;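 as to IC50: cells exposed to compound for 48 hours before viability readout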); settings: SU-DIPG-XXV viability
# [5] = test system: Hepatitis C virus NS3 helicase; test: blockers of NS3h binding to ssDNA – biochemical, fluorescence polarization, LOPAC1280 library, primary screen (AID 687035; in the data active = inhibition above about 37%); settings: Purified HCV NS3 helicase, Cy5-dT15 ssDNA binding fluorescence polarization; stronger effect = higher value; concentration not given here
# [6] = compounds altering Cy5-DNA-NS3h complex signal – biochemical, LOPAC1280, artefact control for HCV NS3 helicase inhibitor project (AID 687037; call rule not given here); settings: Cy5-DNA-NS3h complex fluorescence interference counterscreen
# [7] = viability loss in pontine glioma line – cell-based, SU-DIPG-XVII, MIPE5.0, CellTiter-Glo, qHTS, dose response (AID 1347060); settings: CellTiter-Glo ATP luminescence;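 as to AC50: cells exposed to compound for 48 hours before viability readout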
# [8] = viability loss in pontine glioma line – cell-based, JHH-DIPG-1, MIPE4.0, CellTiter-Glo, qHTS, dose response (AID 1347062; cut-off not given, nearly all actives have AC50 up to about 27 µM;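 also: cells exposed to compound for two days before readout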); settings: JHH-DIPG-1 viability, CellTiter-Glo ATP luminescence
# [9] = viability loss in pontine glioma line – cell-based, SU-DIPG-XXV, MIPE5.0, CellTiter-Glo, qHTS, dose response (AID 1347065); settings: CellTiter-Glo ATP luminescence;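 also: cells exposed to compound for 48 hours before ATP readout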
# [10] = growth inhibition of DIPG cells – cell-based, MIPE4.0 library, CellTiter-Glo luminescence, qHTS (AID 1347066; cut-off not given, nearly all actives have AC50 up to about 30 µM;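 also: cells exposed to compound for 48 hours before readout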); settings: SU-DIPG-VI viability, CellTiter-Glo ATP luminescence
# [11] = JHH-DIPG-1 glioma cell viability, MIPE5.0 library, CellTiter-Glo luminescence, qHTS (AID 1347067); settings: JHH-DIPG-1 glioma viability, CellTiter-Glo ATP luminescence;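 also: cells exposed to compound for 48 hours before readout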
# [12] = blockers of cellular phospholipid synthesis – cell-based, LOPAC library, screen 4, primary screen (AID 1347384; call rule not given here); settings: animal cells, phospholipid biosynthesis inhibition screen; at 10 µM
# [13] = restoration of touch response, mutant HTT neurons – whole organism, C. elegans mechanosensory neurons, N-terminal huntingtin (AID 1599); settings: C. elegans polyQ-huntingtin mechanosensory neurons, stronger effect = higher value
# [14] = 75Q-TubH aggregate inhibition, S. cerevisiae, yeast (AID 1616); settings: S. cerevisiae 75Q-TubH polyglutamine aggregation suppression; stronger effect = higher value
# [15] = growth inhibition, single agents and combos, LFS_MB_1R, cell-based, cisplatin or BGB combos, synergistic combos for chromothripsis tumors (AID 1671452; in the data active = inhibition above about 80%;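 also: cells exposed for 96 hours before readout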); settings: LFS_MB_1R medulloblastoma cells, stronger effect = higher value
# [16] = growth inhibition, MDA-MB-436, cell-based, BGB or cisplatin combos, synergistic combos for chromothripsis tumors (AID 1671458; call rule not given here;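 also: cells exposed for 96 hours; 0% = vehicle DMSO and 100% = killing by high DMSO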); settings: MDA-MB-436 breast carcinoma growth inhibition, drug combinations, stronger effect = higher value
# [17] = BT084 cell growth, single and combined drugs, ICGC_MB145, cisplatin and BGB IC40 combos (AID 1671461; in the data active = inhibition above about 80%;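 also: cells exposed to drugs for 96 hours; 0% = vehicle DMSO and 100% = high DMSO full killing control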); settings: BT084 medulloblastoma cells, drug combinations, stronger effect = higher value
# [18] = RCMB18 cell growth, single agent and combined, cisplatin and BGB IC40 combos (AID 1671462; in the data active = inhibition above about 80%;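 also: cells exposed to compound for four days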); settings: RCMB18 medulloblastoma cells, stronger effect = higher value
# [19] = CRL1545 cell growth, single agent and combined, cisplatin and BGB IC20 combos (AID 1671464; in the data active = inhibition above about 80%;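 also: cells exposed to compound for 96 hours before readout; 0% = vehicle DMSO and 100% = high DMSO killing control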); settings: CRL1545 osteosarcoma cells, stronger effect = higher value
# [20] = measured here: combination with cisplatin, at 0.5 µM
smiles,measurement,setting,value
CCC(C)(C)C(=O)O[C@H]1C[C@@H](C)C=C2C=C[C@H](C)[C@H](CC[C@@H]3C[C@@H](O)CC(=O)O3)[C@H]21,survival,[1],1.17 (inactive)
same,outcome,[2],inactive
same,AC50,[3],18.7 µM (active)
same,outcome,[4],inactive
CC[C@H]1CN2CCc3cc(OC)c(OC)cc3[C@@H]2C[C@@H]1C[C@H]1NCCc2cc(OC)c(OC)cc21,inhibition,[5],2% (inactive)
same,fluorescence ratio (interference),[6],1 (inactive)
same,AC50,[7],0.263 µM (active)
same,AC50,[8],1.32 µM (active)
same,AC50,[3],0.526 µM (active)
same,AC50,[9],0.417 µM (active)
same,AC50,[10],20.9 µM (active)
same,AC50,[11],0.833 µM (active)
same,IC50,[4],0.742 µM (active)
same,outcome,[12],inactive
CCN(CC)CCCC(C)Nc1c2ccc(Cl)cc2nc2ccc(OC)cc12 (stereo not drawn),rescue above control,[13],26.7
same,aggregation suppression score,[14],1.04
same,inhibition,[5],1% (inactive)
same,fluorescence ratio (interference),[6],1 (inactive)
same,AC50,[7],8.33 µM (active)
same,AC50,[9],11.8 µM (active)
same,AC50,[11],11.8 µM (active)
same,outcome,[12],inactive
same,inhibition,[15]; at 0.5 µM,3.87% (inactive)
same,inhibition,"[15]; measured here: combination with BGB IC40, at 0.05 µM",-25.2%
same,inhibition,[15]; [20],4.45%
same,inhibition,"[15]; measured here: combination with cisplatin, at 5 µM",100%
same,inhibition,[16]; at 0.5 µM,4.39% (inactive)
same,inhibition,"[16]; measured here: BGB combination, at 0.5 µM",-0.472%
same,inhibition,"[16]; measured here: BGB combination, at 5 µM",95.8%
same,inhibition,"[16]; measured here: cisplatin combination, at 0.5 µM",-17.3%
same,inhibition,"[16]; measured here: cisplatin combination, at 5 µM",98%
same,inhibition,[17]; at 0.5 µM,1.42% (inactive)
same,inhibition,"[17]; cisplatin combination, at 0.5 µM",-5.45%
same,inhibition,"[17]; cisplatin combination, at 5 µM",99.5%
same,inhibition,"[17]; measured here: BGB IC40 combination 0.05 uM, at 0.05 µM",-3.72%
same,inhibition,"[17]; single agent, at 5 µM",105%
same,inhibition,[18]; at 0.5 µM,-4.03% (inactive)
same,inhibition,"[18]; cisplatin combo, at 5 µM",92.9%
same,inhibition,"[18]; measured here: BGB IC40 combination, at 0.05 µM",-9.76%
same,inhibition,[18]; [20],-29.6%
same,inhibition,"[18]; single agent, at 5 µM",73.4%
same,inhibition,[19]; at 0.5 µM,9.17% (inactive)
same,inhibition,"[19]; measured here: with BGB IC20 combination, at 0.5 µM",-5.37%
same,inhibition,"[19]; measured here: with cisplatin IC20 combination, at 0.5 µM",14.5%
same,inhibition,"[19]; single agent, at 0.05 µM",-8.93%
same,inhibition,"[19]; single agent, at 5 µM",99.9%
CCOC(=O)[C@H](CCc1ccccc1)N[C@H]1CCc2ccccc2N(CC(=O)O)C1=O,outcome,[7],inactive
same,AC50,[2],20.9 µM (active)
same,AC50,[8],16.6 µM (active)
same,AC50,[3],10.5 µM (active)
same,outcome,[9],inactive
same,outcome,[11],inactive
same,outcome,[4],inactive
